Laboratory results as given in PubChem BioAssay AID1159580 (chemical genetic matrix, 2015).
Out of some 5,500 compounds screened, about 2,000 (36%) were called active. Another 18% or so got no clear call; they are omitted. Rule as the data show it: active = normalized growth mostly below about 0.91 (no sharp cut-off); inconclusive = no clear call, values can overlap the other calls; inactive = mostly above about 0.92. This is one part of the list.

Test: chemical genetic growth profiling, strain panel (AID 1159580);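 also: tested at 20 µM; growth read once vehicle control cultures reached saturation at 30 °C; 1 = growth at the plate median or of vehicle wells; lower values mean less growth of the strain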
Details: growth OD

Measured: normalized growth

C#C[C@]1(OC(C)=O)CCC2C3CCC4=CC(=O)CC[C@@H]4C3CC[C@@]21C (stereo partly drawn)
inactive: S. cerevisiae deletion strains, locus YKL009W, strain mrt4, stronger effect = lower value 0.968 | S. cerevisiae deletion strains, locus YKL068W, stronger effect = lower value 0.973 | S. cerevisiae deletion strains, locus YKL085W, strain MDH1 (second series), stronger effect = lower value 0.967 | S. cerevisiae deletion strains, locus YKL085W, strain MDH1, stronger effect = lower value 0.967 | S. cerevisiae deletion strains, locus YKL160W, strain elf1, stronger effect = lower value 0.964 | S. cerevisiae deletion strains, locus YKL190W, strain CNB1, stronger effect = lower value 0.977 | S. cerevisiae deletion strains, locus YKR001C, strain vps1, stronger effect = lower value 0.945 | S. cerevisiae deletion strains, locus YKR026C, strain gcn3, stronger effect = lower value 0.984 | S. cerevisiae deletion strains, locus YKR091W, strain srl3, stronger effect = lower value 0.992 | S. cerevisiae deletion strains, locus YLL001W, strain dnm1, stronger effect = lower value 0.988 | S. cerevisiae deletion strains, locus YLL026W, stronger effect = lower value 0.99 | S. cerevisiae deletion strains, locus YLL041C, strain sdh2, stronger effect = lower value 0.976 | S. cerevisiae deletion strains, locus YLR027C, strain aat2, stronger effect = lower value 0.988 | S. cerevisiae deletion strains, locus YLR039C, strain RIC1, stronger effect = lower value 0.892 | S. cerevisiae deletion strains, locus YLR058C, strain SHM2, stronger effect = lower value 0.965 | S. cerevisiae deletion strains, locus YLR102C, strain apc9, stronger effect = lower value 0.975 | S. cerevisiae deletion strains, locus YLR113W, strain HOG1, stronger effect = lower value 0.93 | S. cerevisiae deletion strains, locus YLR221C, strain rsa3, stronger effect = lower value 1.02 | S. cerevisiae deletion strains, locus YLR258W, strain gsy2, stronger effect = lower value 0.965 | S. cerevisiae deletion strains, locus YLR262C, strain YPT6 (second series), stronger effect = lower value 0.991 | S. cerevisiae deletion strains, locus YLR262C, strain YPT6, stronger effect = lower value 0.842 | S. cerevisiae deletion strains, locus YLR268W, strain sec22, stronger effect = lower value 0.926 | S. cerevisiae deletion strains, locus YLR320W, strain mms22, stronger effect = lower value 0.969 | S. cerevisiae deletion strains, locus YLR330W, strain CHS5, stronger effect = lower value 0.978 | S. cerevisiae deletion strains, locus YLR342W, strain FKS1 (second series), stronger effect = lower value 0.956 | S. cerevisiae deletion strains, locus YLR342W, strain FKS1, stronger effect = lower value 0.961 | S. cerevisiae deletion strains, locus YLR357W, strain rsc2, stronger effect = lower value 0.975 | S. cerevisiae deletion strains, locus YLR370C, strain arc18, stronger effect = lower value 0.986 | S. cerevisiae deletion strains, locus YLR371W, strain rom2, stronger effect = lower value 0.983 | S. cerevisiae deletion strains, locus YLR384C, strain iki3, stronger effect = lower value 0.991 | S. cerevisiae deletion strains, locus YML016C, strain PPZ1, stronger effect = lower value 0.963 | S. cerevisiae deletion strains, locus YML032C, strain rad52, stronger effect = lower value 0.957 | S. cerevisiae deletion strains, locus YML120C, strain ndi1, stronger effect = lower value 1.02 | S. cerevisiae deletion strains, locus YML124C, strain tub3, stronger effect = lower value 0.962 | S. cerevisiae deletion strains, locus YMR058W, strain fet3, stronger effect = lower value 1 | S. cerevisiae deletion strains, locus YMR078C, strain ctf18, stronger effect = lower value 0.958 | S. cerevisiae deletion strains, locus YMR125W, strain sto1, stronger effect = lower value 0.978 | S. cerevisiae deletion strains, locus YMR129W, stronger effect = lower value 0.973 | S. cerevisiae deletion strains, locus YMR205C, strain PFK2, stronger effect = lower value 0.984 | S. cerevisiae deletion strains, locus YMR223W, strain ubp8, stronger effect = lower value 0.962 | S. cerevisiae deletion strains, locus YMR231W, strain pep5, stronger effect = lower value 1 | S. cerevisiae deletion strains, locus YMR307W, strain GAS1, stronger effect = lower value 1.08 | S. cerevisiae deletion strains, locus YNL067W, strain RPL9B, stronger effect = lower value 0.984 | S. cerevisiae deletion strains, locus YNL071W, strain lat1, stronger effect = lower value 0.986 | S. cerevisiae deletion strains, locus YNL128W, strain TEP1, stronger effect = lower value 0.977 | S. cerevisiae deletion strains, locus YNL153C, strain GIM3, stronger effect = lower value 0.974 | S. cerevisiae deletion strains, locus YNL183C, strain NPR1, stronger effect = lower value 0.927 | S. cerevisiae deletion strains, locus YNL209W, strain ssb2, stronger effect = lower value 0.983 | S. cerevisiae deletion strains, locus YNL233W, strain BNI4, stronger effect = lower value 0.977 | S. cerevisiae deletion strains, locus YNL248C, strain rpa49, stronger effect = lower value 0.963 | S. cerevisiae deletion strains, locus YNL250W, strain rad50, stronger effect = lower value 0.971 | S. cerevisiae deletion strains, locus YNL271C, strain bni1, stronger effect = lower value 0.961 | S. cerevisiae deletion strains, locus YNL298W, strain CLA4, stronger effect = lower value 0.964 | S. cerevisiae deletion strains, locus YNL322C, strain KRE1 (second series), stronger effect = lower value 0.949 | S. cerevisiae deletion strains, locus YNR049C, strain mso1, stronger effect = lower value 0.994 | S. cerevisiae deletion strains, locus YNR052C, strain pop2, stronger effect = lower value 0.932 | S. cerevisiae deletion strains, locus YOL006C, strain TOP1, stronger effect = lower value 0.867 | S. cerevisiae deletion strains, locus YOL012C, strain htz1 1 | S. cerevisiae deletion strains, locus YOL147C, strain pex11, stronger effect = lower value 0.967 | S. cerevisiae deletion strains, locus YOR001W, strain rrp6, stronger effect = lower value 1.02 | S. cerevisiae deletion strains, locus YOR061W, strain CKA2, stronger effect = lower value 0.942 | S. cerevisiae deletion strains, locus YOR069W, strain VPS5, stronger effect = lower value 0.974 | S. cerevisiae deletion strains, locus YOR070C, strain gyp1, stronger effect = lower value 0.994 | S. cerevisiae deletion strains, locus YOR080W, strain dia2, stronger effect = lower value 0.978 | S. cerevisiae deletion strains, locus YOR083W, strain WHI5, stronger effect = lower value 0.937 | S. cerevisiae deletion strains, locus YOR106W, strain vam3, stronger effect = lower value 0.982 | S. cerevisiae deletion strains, locus YOR136W, strain idh2, stronger effect = lower value 0.992 | S. cerevisiae deletion strains, locus YOR144C, strain elg1, stronger effect = lower value 0.97 | S. cerevisiae deletion strains, locus YOR231W, strain MKK1, stronger effect = lower value 0.956 | S. cerevisiae deletion strains, locus YOR265W, strain rbl2, stronger effect = lower value 0.998 | S. cerevisiae deletion strains, locus YOR270C, strain vph1, stronger effect = lower value 0.996 | S. cerevisiae deletion strains, locus YOR290C, strain snf2, stronger effect = lower value 0.961 | S. cerevisiae deletion strains, locus YOR316C, strain cot1, stronger effect = lower value 0.969 | S. cerevisiae deletion strains, locus YPL051W, strain arl3, stronger effect = lower value 0.98 | S. cerevisiae deletion strains, locus YPL078C, strain atp4, stronger effect = lower value 0.968 | S. cerevisiae deletion strains, locus YPL106C, strain sse1, stronger effect = lower value 0.939 | S. cerevisiae deletion strains, locus YPL240C, strain hsp82, stronger effect = lower value 0.989 | S. cerevisiae deletion strains, locus YPL241C, strain CIN2, stronger effect = lower value 0.975 | S. cerevisiae deletion strains, locus YPL256C, strain CLN2, stronger effect = lower value 0.88 | S. cerevisiae deletion strains, locus YPR119W, strain clb2, stronger effect = lower value 0.972 | S. cerevisiae deletion strains, locus YPR141C, strain kar3, stronger effect = lower value 0.946 | S. cerevisiae deletion strains, locus YPR163C, strain tif3, stronger effect = lower value 0.966 | S. cerevisiae deletion strains, locus YPR167C, strain met16, stronger effect = lower value 0.958 | S. cerevisiae deletion strains, strain wtn01, stronger effect = lower value 0.936 | S. cerevisiae strains, strain wild type, stronger effect = lower value 0.953
active: S. cerevisiae deletion strains, locus YLR418C, strain cdc73, stronger effect = lower value 0.803 | S. cerevisiae deletion strains, locus YNL307C, strain MCK1, stronger effect = lower value 0.889 | S. cerevisiae deletion strains, locus YOR184W, strain ser1, stronger effect = lower value 0.829
